Measured values as given in the supplement of paper PMC3334620.
Over roughly 33,000 sequences, “E-score (-0.5 to 0.5)” has its median near -0.0034; the highest 2% begin near 0.25. The sample holds the highest values, similar sequences and a random draw of the others, so the mix is not that of the screen.

Each sequence was assayed against T1, Yap3 (UniProt P38749) (assay: PBM E-score (8-mer binding enrichment) (E-score (-0.5 to 0.5)); higher = stronger / more preferred TF binding). Details: protein concentration: 100 nM; construct: GST-full length.
T1 sequence: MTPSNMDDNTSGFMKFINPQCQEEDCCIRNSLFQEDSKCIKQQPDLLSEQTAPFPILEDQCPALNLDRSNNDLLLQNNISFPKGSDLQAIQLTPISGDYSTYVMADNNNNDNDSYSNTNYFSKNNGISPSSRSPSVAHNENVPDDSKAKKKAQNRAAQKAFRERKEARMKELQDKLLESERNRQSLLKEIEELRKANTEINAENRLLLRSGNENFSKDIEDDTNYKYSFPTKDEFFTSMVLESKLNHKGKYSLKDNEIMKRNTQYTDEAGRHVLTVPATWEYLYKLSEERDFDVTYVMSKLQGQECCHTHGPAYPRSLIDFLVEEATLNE
Procedure: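 Universal 'all 10-mer' protein binding microarrays (Agilent AMADID 015681) probed with GST-tagged S. cerevisiae TFs (full-length or DBD) made by in vitro transcription/translation (PURExpress), about 100-200 nM. Bound TF was detected with fluorescent anti-GST. Each ungapped 8-mer (which stands for itself and its reverse complement) is scored by the PBM enrichment score (E-score), a modified Wilcoxon-Mann-Whitney statistic from -0.5 to +0.5, computed with the Universal PBM Analysis Suite. Scale: above 0.35 generally sequence-specific binding.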

Sequence	PBM E-score
TGAACAAA	0.248
CACTCGAC	-0.0984
ACTAATGA	0.264
GGACCAAC	-0.182
ATAATTAA	0.259
TGCTAGAA	-0.0446
GGTATAAA	0.239
ATGATTTA	0.202
GAATCAAA	0.0372
CCATTACG	0.0884
CTATATAG	0.121
CAAAGATA	0.0838
TCACGTAA	0.359
ATATCACG	0.181
AATATTAT	0.333
GGTCTAGA	-0.104
ATTAAATC	0.211
GGAAAAAA	0.248
CCTAAATA	-0.122
ACATCTTC	0.0249
ACTCTAGA	0.0228
AATATAAA	0.282
CTAAGTCA	0.024
AGTAATTG	0.164
CCGCTAGG	-0.128

Sequence	PBM E-score
ATTGAAAG	0.143
CTACATTA	0.11
ATATATTA	0.32
CATTTTCC	0.193
ATTATTAG	0.259
ATATTCTC	0.295
GGCGACAA	-0.181
TCCTACAA	0.0495
GGTCCCAA	-0.151
TCTAATAA	0.167
AATTATCA	0.288
ATGTACCA	-0.0322
TGTAGTAA	0.128
GTTAGTGA	0.0844
GGTATTTA	0.104
AGAAAGAA	0.0357
ATTAGACG	0.104
AACAAGGG	-0.0929
ATATAATG	0.2
ATTACGTG	0.397
CCTTATTC	0.0232
ACTAATAT	0.301
CTACCTAA	0.126
ACTTATAG	-0.0355
AACTTGCA	0.108

Sequence	PBM E-score
TTAATTAA	0.0675
ACTACACA	0.258
AGTCAGGG	-0.185
GTTATGAA	0.172
ATATGAGA	0.196
CGACGTCA	0.0828
AGTAGCCA	-0.141
GACTCTTA	0.141
AATAAGAT	0.075
GCTTCTCA	-0.0894
AAAGTACC	0.176
CATTAGAA	0.123
AGTACCAA	0.281
GGGATCGA	-0.124
ATTATGTC	0.198
AATATCAG	0.121
ACGGCAAA	0.134
CATAACCA	0.0668
ACATGGGT	-0.0457
AATCAACC	-0.0555
CAAATAAG	-0.0581
CAATAACA	0.0825
AAGCGCTA	0.0946
ACGCACCC	-0.243
CATCGCTA	0.0613

Sequence	PBM E-score
GAGTGGAC	-0.0806
AGACAAAA	0.0827
GAACTCGC	0.0628
TCACAAAA	0.206
AGTCGACC	-0.0691
ATCAGGCA	-0.0855
TTATGAAA	0.204
GATAATAC	0.182
AATAACAT	0.164
CATTGAAC	0.07
AGAGGTAC	-0.248
CTAATCAG	0.0826
AATGCATT	0.258
AATGTTGC	0.0681
CCGCCTGC	-0.278
CTCACGAA	0.05
GTTCGTAA	0.192
ATGGTATC	0.175
ACATTGCC	-0.0211
CCAGGTTC	-0.317
ACTATATC	0.227
GCAATATA	0.216
AAAATAGC	-0.0905
ACAAGCGC	0.0537
CAGAGTTA	-0.0557

Sequence	PBM E-score
CGATGGGC	-0.18
TAAGGCAA	0.0224
GCGTAAAA	0.231
TGGTATAA	0.268
CTTATTAA	0.339
ATAGTAAA	0.238
TCTTGTAA	0.118
ATAATATG	0.307
CCAATTAG	0.177
AGTAAATG	0.0753
CATTTATC	0.198
AAGCACTT	-0.0376
AGTATAAA	0.304
CGGCTCTA	-0.067
GGTTTTCA	0.0332
ATACATAG	0.112
AGTGAGTA	0.271
CGTATCGC	0.0192
AACGCGCA	0.103
ACATTAGT	0.0888
CATGTTGA	0.255
ATTAGTGC	0.299
ATTATGTA	0.267
GGTTACGA	0.06
GCTGGCTA	-0.196

Sequence	PBM E-score
GTACAAGA	0.0226
ATTAATTG	0.245
GGCTTATA	-0.00779
GCGTAATA	0.305
ACCATATA	0.285
AGCAAGTG	-0.0827
CAACATAA	0.297
TGACATAA	0.3
AAATAAGT	0.145
AGTAACGA	-0.0656
AATATCTC	0.263
TAAATGAA	0.117
CGTAATCA	0.349
AATTACCC	0.107
AGAAGATC	-0.0464
TCAACTGA	0.0958
CCAACTCC	0.117
CATATATA	0.227
AACAGGCC	-0.258
AATTAGTA	0.369
TAGAGCAA	-0.0378
ACAGACCG	-0.0661
CCAAATTA	0.192
AATATGTC	0.111
CTGTATTC	0.128

Sequence	PBM E-score
ATACTTAC	0.0503
AACAATAA	0.179
CCAAGACG	-0.148
ACAACAGC	0.0808
CGTCGCTA	0.11
CAGAACAA	0.248
ATGGTTAA	0.0266
CCCGCCCC	0.022
TGAAAGCA	0.254
ACAATCCG	0.116
CTACTGCC	-0.0886
AACAATAT	0.329
TAGAGGCA	-0.0959
CCGCTGTA	0.117
TAATATAA	0.344
ATCAGCTG	0.195
AGTATGTG	0.203
ACTGAAAC	0.27
CTCGAGAC	0.124
GGTAATCA	0.189
ATAAAAAG	0.261
ACATAACC	0.0973
GAAAGCAC	0.112
CTCTATAC	-0.129
CGACCAAA	0.174

Sequence	PBM E-score
CACGCCTA	-0.1
AGATAGCA	0.0137
CAAGAAAC	0.197
ACTGAAAG	0.114
GGATAAAA	0.194
CTGTAACA	-0.0647
CTCTAATC	-0.0693
AACACTGC	0.186
TATCAAAA	0.23
CCGATCAG	-0.00295
TGAGTCAA	0.0132
TGATATAA	0.108
GCTACTAA	0.138
ATTTGATC	-0.0998
ACTGTAAA	0.257
ATCTATCC	0.00162
AAAGACTG	-0.0469
AGTCGACA	0.0995
CAAACTAA	0.25
AGTTAGTA	0.195
CTCGGAAA	0.0289
ATTACTCG	0.23
GTTTAAGA	-0.0881
ATTGGTTG	0.118
CTAGTAAA	0.0933

Sequence	PBM E-score
GATTAAAA	0.192
CGCACACG	-0.135
AAGAGCCG	-0.0966
AAAATTAG	0.227
TAGCGGAA	-0.00131
GTACTTCA	0.287
ATAATTCA	0.282
AATAGTTC	0.156
ATGGCCAA	-0.114
ATACCTAC	-0.0217
ATATACAA	0.322
CTTACGTC	0.0927
CTAATTAA	0.135
ATTAAACG	0.215
CGCTCACC	-0.0419
AAACATAA	0.202
CCATCTTA	0.00932
CAAAGTGA	0.0818
CTGGGCGC	-0.229
